PfHsp90 set2 = growth inhibition of yeast expressing Plasmodium Hsp90 | S. cerevisiae expressing PfHsp90, BacTiter-Glo ATP, 48 h; yeast lacking PDR1 and PDR3 efflux regulators | inhibition, % at 9.4 µM | 310,000 tested, 0.32% active | AID 504621;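 active = every replicate shows inhibition above about 80%, whatever the replicate mean, limit read from the data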
NALP3 yeast inh = blocks the NALP3 inflammasome reconstituted in yeast. 330,000 tested, 0.39% active. inhibition, % at 10 µM. Yeast reconstituted NLRP3/ASC/caspase-1, beta-gal luminescence, 24 h;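 active = inhibition of 50% or more; inactive = inhibition below 50%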
tim10-1 inh = growth inhibitors of tim10-1 mutant yeast | 330,000 tested, 2.2% active | AID 463190 | S. cerevisiae tim10-1 ts strain growth, BacTiter-Glo, 24 h | inhibition, % at 20 µM;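 active = inhibition of at least 40%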;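 note: mutant grown at 25 °C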
tim23-1 inh = growth inhibitors of tim23-1 mutant yeast | inhibition, % at 20 µM | S. cerevisiae tim23-1 growth, BacTiter-Glo luminescence, 24 h | 330,000 tested, 1.3% active | AID 463212;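 active = growth inhibition of the mutant yeast at or above 50%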;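 note: temperature-sensitive mutant grown at 25 °C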
TIM10 inh = TIM10 yeast growth inhibition; 330,000 tested, 1.4% active; S. cerevisiae TIM10 strain growth, BacTiter-Glo luminescence, 24 h; inhibition, % at 10 µM; AID 463195;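 active = inhibition of 40% or more at the single tested concentration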;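 note: wild-type TIM10 isogenic control strain grown at permissive 25 °C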
NALP1 yeast inh = inhibitors of NALP1 inflammasome in yeast; S. cerevisiae NALP1/ASC/caspase-1 growth, X-gal OD620, 72 h; inhibition, % at 10 µM; 280,000 tested, 0.61% active; in the data active = inhibition mostly above about 24%, no sharp cut-off; inactive = mostly below about 32%
tim23-1 conf = confirmation of tim23-1 mutant yeast growth inhibitors | shares compounds with tim23-1 inh | S. cerevisiae tim23-1 growth, BacTiter-Glo luminescence, 24 h | inhibition, % at 20 µM | 4,400 tested, 83% active | AID 463218;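 active = inhibition above about 39% in either of two replicate wells at 20 µM, limit read from the data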;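 note: temperature-sensitive tim23-1 mutant grown at 25 °C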
Of the large screens only hits and unclear results are named; the others gave an inactive call (follow-up assays come after a bar, where shown). The list is not random: actives were taken first. Their share in the collection is about 4.2%.

CCn1cc(C(=O)N[C@H](C(=O)NCCN2CCOCC2)C(C)C)c(=O)c2cc3c(cc21)OCO3	none
Cc1c(C(=O)N2CCCCC2)c(S(=O)(=O)NCCc2ccc(S(N)(=O)=O)cc2)c(C)n1C	none
CCCc1ccc2oc(C(=O)N3CCCC3)c(C)c2c1	none
CC(C)(C)C1COc2ccccc2N1C(=O)c1cccc(Cl)c1 (stereo not given)	none
COc1ccc(NC(=O)c2cc(S(=O)(=O)NCC3COc4ccccc4O3)ccc2F)cc1 (stereo not given)	tim23-1 inh 57.7 | tim23-1 conf 65.1
COc1ccc(-c2ccc(C(c3c(C)[nH][nH]c3=O)c3c(C)[nH][nH]c3=O)o2)c([N+](=O)[O-])c1	none
COC(=O)C1=C(C)N=c2s/c(=C/c3ccoc3)c(=O)n2C1c1ccccc1 (stereo not given)	tim23-1 inh 50 (no result: PfHsp90 set2) | tim23-1 conf 50
Cc1ccc(Nc2nc(-c3cccnc3)nc3ccccc23)cc1	tim23-1 inh 55.7 | tim23-1 conf 55.8
Cc1ccc(C(=O)N2CCSC2=S)cc1	tim23-1 inh 56.0 | tim23-1 conf 51.4
Nc1ccc(/C=C/C(=O)c2cccs2)cc1	tim23-1 inh 56 | tim23-1 conf 80
NC(N)=N/N=C/c1ccc(OCc2ccccc2)c(OCc2ccccc2)c1	tim23-1 inh 59.7 | tim23-1 conf 48.5
COc1ccccc1N1C(=O)CC(Sc2nccc(C)n2)C1=O (stereo not given)	none
O=C(Nc1oc2ccc(Cl)cc2c(=O)c1-c1ccc(F)cc1)c1ccco1	tim23-1 inh 53 | tim23-1 conf 46
OC[C@@H]1[C@@H](c2ccccc2)C(c2cccc(Cl)c2)=NN1c1ccccc1	tim23-1 inh 52 (no result: NALP3 yeast inh, NALP1 yeast inh) | tim23-1 conf 47
O=C(CCCN1C(=O)/C(=C/c2ccccc2OC(F)F)SC1=S)Nc1cccnc1	tim23-1 inh 50.9 (no result: PfHsp90 set2, NALP1 yeast inh) | tim23-1 conf 51.5
CN1CCN(C2=C(NS(=O)(=O)c3cccs3)C(=O)c3ccccc3C2=O)CC1	none (no result: NALP1 yeast inh)
Clc1nssc1=Nc1nncs1	tim23-1 inh 52 (no result: NALP1 yeast inh) | tim23-1 conf 76
C=CCNC(=S)N/N=C(\C)c1ccccn1	tim23-1 inh 60.9, NALP1 yeast inh 77.7 | tim23-1 conf 50.8
CCN(CC)S(=O)(=O)c1ccc(C(=O)OCn2nnc3ccccc3c2=O)cc1	tim23-1 inh 70 | tim23-1 conf 56
COc1ccc(CCN(C)C(=S)Nc2ccc(SC(F)F)cc2)cc1OC	none
Cc1ccc(C(=O)NC(=S)NCc2ccccc2)cc1	tim23-1 inh 51.9 | tim23-1 conf 41.5
CCCCCCc1ccc(-c2ncc(N)cn2)cc1	tim23-1 inh 53.1 | tim23-1 conf 40.7
COc1ccc(Cn2c(C)nc([N+](=O)[O-])c2SCC(=O)O)cc1[N+](=O)[O-]	tim23-1 inh 54.8 | tim23-1 conf inactive
CC(Nc1nc(-c2cccnc2)nc2ccccc12)c1ccc(F)cc1 (stereo not given)	tim23-1 inh 58.9 | tim23-1 conf 60.0
O=C(COC(=O)c1ccc(F)cc1Cl)NC1CCCCCCC1	tim23-1 inh 50.8 (no result: NALP1 yeast inh) | tim23-1 conf 41.7
COc1ccc(-c2c(NC(=O)c3ccco3)oc3c(C)cccc3c2=O)cc1	tim23-1 inh 51 | tim23-1 conf 43
COc1ccccc1C(=O)Oc1ccc2ccc(=O)oc2c1	tim23-1 inh 68.9 | tim23-1 conf 51.5
Cc1cccc(CN2CCSc3sccc3C2=O)c1	none
O=C(NOCc1ccccc1)c1coc(-c2ccccc2)n1	tim23-1 inh 60 (no result: NALP3 yeast inh, NALP1 yeast inh) | tim23-1 conf inactive
COc1ccc2c(=O)c3c(=O)n(Cc4ccco4)c(-c4ccccc4)nc3oc2c1	tim23-1 inh 59 (no result: PfHsp90 set2) | tim23-1 conf 39
COc1ccc(NC(=O)C23CC4CC(CC(Cl)(C4)C2)C3)cc1S(=O)(=O)N1CCOCC1	none (no result: NALP1 yeast inh)
O=C(NC(=S)NCc1ccco1)c1cccc(Cl)c1	tim23-1 inh 57 | tim23-1 conf 47
O=C(OCc1nc2ccccc2s1)c1ccc([N+](=O)[O-])o1	tim23-1 inh 54.8 | tim23-1 conf 58.8
COCC(=O)Nc1cc(Cl)ccc1C	none
O=C(Nc1ccc(NC(=S)NC(=O)c2ccccc2F)cc1)c1cccs1	tim23-1 inh 51.3 | tim23-1 conf 49.5
COc1ccccc1C1CC(=O)Oc2c(C(C)C)ccc(C)c21 (stereo not given)	none (no result: NALP3 yeast inh, NALP1 yeast inh)
CCOC(=O)[C@H]1[C@H]2COc3ccccc3[C@@H]2N2C(=O)[C@@H](CO)NC(=O)[C@@]12C	none (no result: NALP1 yeast inh)
O=C(CCC(=O)N1CCN(S(=O)(=O)c2ccccc2Cl)CC1)c1ccccc1	none (no result: NALP1 yeast inh)
O=C(c1ccccc1)c1ccc(OCC(O)CN2CCN(Cc3ccccc3)CC2)cc1 (stereo not given)	none
Cc1ccc(C2C3=C(CC(C)(C)CC3=O)N=C3c4ccccc4C(=O)C32)cc1 (stereo not given)	none
COc1ccc(C(=O)N/N=C/c2ccc3cccc(O)c3n2)cc1	tim23-1 inh 53 | tim23-1 conf 54
Cc1nc2ccccc2c(=O)n1/N=C/c1ccccn1	none
Cc1cc(C)c(S(=O)(=O)N2CCC(C(=O)NCc3ccco3)CC2)c(C)c1	none
O=C(NCc1ccncc1)/C(=C/c1cccc([N+](=O)[O-])c1)NC(=O)c1ccccc1	none
O=C(NCCc1c[nH]c2ccccc12)/C(=C\c1ccco1)NC(=O)c1ccco1	tim23-1 inh 94.2 | tim23-1 conf inactive
CC(=O)NCCSc1ccc(S(=O)(=O)N2CCCC2)cn1	none (no result: NALP1 yeast inh)
CCOc1ccc(C(=O)N2CCSC2=S)cc1	tim23-1 inh 51.5 | tim23-1 conf 41.0
COc1ccc(-c2nc3ccccc3c(=O)n2O)cc1	tim23-1 inh 58.2 | tim23-1 conf 52.3
COc1ccc(C2CC(=O)Oc3cc4c(cc32)OCO4)cc1 (stereo not given)	tim23-1 inh 61.1 (no result: NALP3 yeast inh, NALP1 yeast inh) | tim23-1 conf 49.0
COc1ccc2c(c1)-c1c(ssc1=S)C(C)(C)N2	tim23-1 inh 52.8 | tim23-1 conf 47.2
COc1ccc(/C=C/C2=Nc3ccccc3NC(C)(C)C2)cc1OC	tim23-1 inh 50.8 (no result: NALP1 yeast inh) | tim23-1 conf 43.1
Cc1c(-c2ccc(Cl)cc2)oc(=O)c2c(N)n(-c3ccccc3)nc12	none
O=C(Nc1ccc(Cl)c(Cl)c1)Nc1ccon1	tim23-1 inh 53 | tim23-1 conf 48
CCN(C(=O)CSc1nnc(-c2ccccc2Cl)n1N)c1c(N)n(Cc2ccccc2)c(=O)[nH]c1=O	none (no result: NALP3 yeast inh, tim10-1 inh, tim23-1 inh, TIM10 inh, NALP1 yeast inh)
CC1(C)CC(=O)C(N=Nc2cccnc2)=C(O)C1	tim23-1 inh 52 (no result: NALP1 yeast inh) | tim23-1 conf inactive
CC(=O)OCC(=O)C1(O)CCC2C3CCC4=CC(=O)CCC4(C)C3(Cl)C(O)CC21C (stereo not given)	none (no result: NALP3 yeast inh, tim10-1 inh, tim23-1 inh, TIM10 inh, NALP1 yeast inh)
O=C(Nc1ccccc1)c1cccc(N2C(=O)CCC2=O)c1	none
Cc1cc(Cl)ccc1OC(C)C(=O)OCC(=O)c1ccc[nH]1 (stereo not given)	none (no result: NALP1 yeast inh)

From PubChem
